For ten molecules, Potency and max activation results are on record in PubChem BioAssay (Tox21).

Each structure is given as a SMILES string. Several values for one entry are separate records, joined by “and”; a condition that tells them apart may be missing. Equal entries are not always repeated. A number with no mark means an inactive call. Records with an inconclusive call do not appear. Activity calls are given as the source filed them. Calls come from the whole dose curve; as a rule, active = well fitted curve in the direction sought with a large enough effect in the repeat runs; inconclusive = weak or mixed curves; inactive = no such curve, though single readings can be large; an effect the other way counts as inactive or inconclusive.

Assay [1] is described as follows: Human pregnane X receptor (PXR) small molecule agonists, qHTS cell viability counter screen (AID 1346977). Note: nearly all actives have a fitted effect of over 50% in size. Note: potency is the fitted concentration of half-maximal effect. The method in brief: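 PXR-Luc HepG2, 2,000 cells/well, 5% charcoal-stripped FBS; 5hr settle; cpd 24hr, 37C/5% CO2; CellTiter-Fluor at 23hr, read 1hr later (fluorescence).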
On the technique in general: In qHTS, concentration-response curves come from the screen itself.

Assay [2] can be described thus: Caspase-3/7 induction in HepG2 cells by small molecules, qHTS assay (AID 1346978). Note: nearly all actives have a fitted effect of over 15% in size. Note: potency is the fitted concentration of half-maximal effect. The method, boiled down:
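Caspase-3/7 induction was measured by Caspase-Glo 3/7 luminescence (30 min, room temperature) after a 17 hr compound exposure of wild-type HepG2 cells seeded at 2,000 per well and pre-incubated 5 hr.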

The nature of assay [3]: Caspase-3/7 induction in CHO-K1 cells by small molecules, qHTS cell viability counter screen (AID 1346979). Note: nearly all actives have a fitted effect of over 35% in size. Note: potency is the fitted concentration of half-maximal effect. The method, boiled down:
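Cells (CHO-K1, wild type) are plated at 1,500 per well and incubated 5hr. Test compounds in DMSO are then pinned in, followed by 16hr at 37C and 5% CO2. Viability is read by CellTiter-Fluor fluorescence after 1hr.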

The nature of assay [4]: Caspase-3/7 induction in CHO-K1 cells by small molecules, qHTS assay (AID 1346980). Note: nearly all actives have a fitted effect of over 15% in size. Note: potency is the fitted concentration of half-maximal effect. The method, boiled down:
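Luminescent Caspase-Glo 3/7 read (30min, room temperature) quantified apoptosis induction. Cells were wild-type CHO-K1, treated with compound for 17hr at 37 C and 5% CO2.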

Assay [5] in a line: Caspase-3/7 induction in HepG2 cells by small molecules, qHTS cell viability counter screen (AID 1346981). Note: nearly all actives have a fitted effect of over 30% in size. Note: potency is the fitted concentration of half-maximal effect. The method in brief:
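Viability determined by CellTiter-Fluor fluorescence in HepG2 wells also used for the luminescent Caspase-Glo 3/7 read. Compounds were present for 16 hr at 37 C, 5% CO2 before reagent addition.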

The target of assay [6] is Nuclear receptor subfamily 1 group I member 2 (Homo sapiens) (UniProt O75469). Briefly: Human pregnane X receptor (PXR) small molecule agonists, qHTS assay (AID 1346982). Note: nearly all actives have a fitted effect of over 35% in size. Note: potency is the fitted concentration of half-maximal effect. The method, boiled down: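 Compound-induced hPXR transactivation of a CYP3A4 luciferase reporter was scored in HepG2 PXR-Luc cells over 24 hr at 37 C, 5% CO2, by luminescence.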
Assay [7] concerns the target Cytochrome P450 2D6 (Homo sapiens) (UniProt P10635). Description: Cytochrome P450 Family 2 Subfamily D Member 6 (CYP2D6) small molecule antagonists: luciferase reporter qHTS assay (AID 1671196). Note: nearly all actives have a fitted effect of over 50% in size. Note: potency is the fitted concentration of half-maximal effect. The method in brief: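 Each well received CYP2D6 with its proluciferin substrate and chemical, sat 10 min, then got NADPH regeneration solution for 1 h at room temperature. Luminescence in RLU served as the activity measure.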
On the technique in general: Reporter assays use an easily measured gene product as a stand-in for the process of interest.

In assay [8] the target is Cytochrome P450 2C19 (Homo sapiens) (UniProt P33261). Description: Cytochrome P450 Family 2 Subfamily C Member 19 (CYP2C19) small molecule antagonists: luciferase reporter qHTS assay (AID 1671197). Note: nearly all actives have a fitted effect of over 65% in size. Note: potency is the fitted concentration of half-maximal effect. The method, boiled down: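 P450-Glo CYP2C19 screening system; proluciferin substrate; DMSO compound stocks; 10 min RT preincubation; NADPH regeneration, 1 h at 37C; luciferin detection reagent, 20 min RT; luminescence as RLU.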

Assay [9] has as its target Cytochrome P450 2C9 (Homo sapiens) (UniProt P11712). Description: Cytochrome P450 Family 2 Subfamily C Member 9 (CYP2C9) small molecule antagonists: luciferase reporter qHTS assay (AID 1671198). Note: nearly all actives have a fitted effect of over 50% in size. Note: potency is the fitted concentration of half-maximal effect. The method in brief:
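Enzyme-substrate mix preincubated with compound 10 min at room temperature; reaction started with NADPH regeneration solution, 1 h 37C. Luminescent luciferin product read after 20 min detection reagent.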

The target in assay [10] is Cytochrome P450 1A2 (Homo sapiens) (UniProt P05177). Briefly: Cytochrome P450 Family 1 Subfamily A Member 2 (CYP1A2) small molecule antagonists: luciferase reporter qHTS assay (AID 1671199). Note: nearly all actives have a fitted effect of over 50% in size. Note: potency is the fitted concentration of half-maximal effect. The method in brief:
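Enzymatic CYP1A2 assay, human, luminescent: 10 min compound–enzyme–substrate preincubation, 1 h NADPH-dependent turnover, 20 min detection step, room temperature throughout. Reduced light indicates lower CYP1A2 activity.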

Assay [11] has as its target Voltage-gated inwardly rectifying potassium channel KCNH2 (Homo sapiens) (UniProt Q12809). Description: Human Ether-a-go-go-Related Gene (hERG) channel small molecule antagonists: fluorescence cell-based qHTS assay (AID 1671200). Note: nearly all actives have a fitted effect of over 50% in size. Note: potency is the fitted concentration of half-maximal effect. The method in brief: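 Channel function was assessed by thallium flux. Cells seeded the previous day and kept at 37 C took up FluxOR II dye over 1 h in the dark at room temperature, then sat another 10 min before stimulation.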

In assay [12] the target is Cytochrome P450 3A4 (Homo sapiens) (UniProt P08684). Description: Cytochrome P450 Family 3 Subfamily A Member 4 (CYP3A4) small molecule antagonists: luciferase reporter qHTS assay (AID 1671201). Note: nearly all actives have a fitted effect of over 50% in size. Note: potency is the fitted concentration of half-maximal effect. The method, boiled down:
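Compounds in DMSO were pin-transferred onto CYP3A4 enzyme-substrate mix and held 10 min at room temperature. NADPH regenerating solution started the reaction for 1 h; luciferin detection reagent stopped it, and luminescence was read after 20 min.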

Assay [13] concerns the target Nuclear receptor subfamily 1 group I member 2 (Rattus norvegicus) (UniProt Q9R1A7). Briefly: Rat pregnane X receptor (rPXR) activation by small molecules, qHTS assay (AID 1346983). Note: nearly all actives have a fitted effect of over 20% in size. To be noted: rPXR luciferase reporter cells, One-Glo luminescence, 24 h; max activation: hits give high values. The method, boiled down:
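Luminescent readout (One-Glo luciferase, 30 min room temperature) followed 24 hr compound treatment at 37 C of rPXR cells plated 2,000 per well and preincubated 5hr; qHTS format with compounds delivered in DMSO.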

Assay [14] concerns the target Nuclear receptor subfamily 1 group I member 2 (Homo sapiens) (UniProt O75469). Description: CYP3A4 induction through human pregnane X receptor (PXR) by small molecules, qHTS assay (AID 1346984). Note: nearly all actives have a fitted effect of over 40% in size. Note: potency is the fitted concentration of half-maximal effect. The method, boiled down: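 Readings come from a luciferase reporter: DPX-2 cells, which are HepG2 cotransfected with PXR and a CYP3A4-promoter construct, were exposed to test compounds for 24 h at 37C before One-Glo detection.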
% is set by controls: 0 for no effect and ±100 for the full control effect.

Chain of Cytochrome P450 2C9 (Homo sapiens) (P11712 whole entry, looked up): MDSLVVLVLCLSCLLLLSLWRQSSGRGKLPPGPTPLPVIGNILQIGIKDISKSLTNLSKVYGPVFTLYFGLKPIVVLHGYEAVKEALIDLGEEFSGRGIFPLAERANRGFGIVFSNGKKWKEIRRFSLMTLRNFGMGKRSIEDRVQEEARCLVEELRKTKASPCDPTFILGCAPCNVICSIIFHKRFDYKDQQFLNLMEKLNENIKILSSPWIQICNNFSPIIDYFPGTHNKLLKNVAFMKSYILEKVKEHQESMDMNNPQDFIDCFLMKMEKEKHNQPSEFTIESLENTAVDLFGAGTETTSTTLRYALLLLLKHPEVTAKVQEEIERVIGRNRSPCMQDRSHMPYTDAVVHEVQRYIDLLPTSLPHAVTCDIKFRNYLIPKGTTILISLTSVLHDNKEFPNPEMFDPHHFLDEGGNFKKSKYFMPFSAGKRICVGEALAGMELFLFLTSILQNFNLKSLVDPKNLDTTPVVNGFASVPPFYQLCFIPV
Chain of Cytochrome P450 3A4 (Homo sapiens) (P08684 whole entry, looked up): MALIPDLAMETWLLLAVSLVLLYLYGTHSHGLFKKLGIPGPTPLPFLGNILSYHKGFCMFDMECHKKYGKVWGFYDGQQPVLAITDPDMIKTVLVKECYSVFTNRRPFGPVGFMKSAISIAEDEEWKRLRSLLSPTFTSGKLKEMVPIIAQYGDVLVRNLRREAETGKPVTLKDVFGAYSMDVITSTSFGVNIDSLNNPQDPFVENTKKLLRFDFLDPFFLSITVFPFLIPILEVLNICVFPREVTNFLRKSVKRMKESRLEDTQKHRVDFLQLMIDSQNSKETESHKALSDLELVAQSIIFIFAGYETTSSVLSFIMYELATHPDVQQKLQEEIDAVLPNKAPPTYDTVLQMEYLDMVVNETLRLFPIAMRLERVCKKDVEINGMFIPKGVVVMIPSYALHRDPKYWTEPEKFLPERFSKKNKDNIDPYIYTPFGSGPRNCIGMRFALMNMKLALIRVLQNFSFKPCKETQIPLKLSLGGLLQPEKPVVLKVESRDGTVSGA
Chain of Nuclear receptor subfamily 1 group I member 2 (Homo sapiens) (O75469 whole entry, looked up): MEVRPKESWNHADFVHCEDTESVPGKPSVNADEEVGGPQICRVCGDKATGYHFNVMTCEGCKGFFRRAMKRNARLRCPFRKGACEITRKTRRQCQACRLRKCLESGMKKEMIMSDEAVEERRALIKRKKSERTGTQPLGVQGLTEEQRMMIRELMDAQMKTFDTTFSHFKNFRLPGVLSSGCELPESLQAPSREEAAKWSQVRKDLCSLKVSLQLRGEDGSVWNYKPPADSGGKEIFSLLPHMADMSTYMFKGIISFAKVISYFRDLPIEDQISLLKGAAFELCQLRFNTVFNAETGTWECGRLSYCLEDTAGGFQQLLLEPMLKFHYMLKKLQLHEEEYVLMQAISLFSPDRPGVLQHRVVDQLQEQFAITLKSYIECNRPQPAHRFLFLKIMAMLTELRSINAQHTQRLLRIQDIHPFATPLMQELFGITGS
Chain of Cytochrome P450 2D6 (Homo sapiens) (P10635 whole entry, looked up): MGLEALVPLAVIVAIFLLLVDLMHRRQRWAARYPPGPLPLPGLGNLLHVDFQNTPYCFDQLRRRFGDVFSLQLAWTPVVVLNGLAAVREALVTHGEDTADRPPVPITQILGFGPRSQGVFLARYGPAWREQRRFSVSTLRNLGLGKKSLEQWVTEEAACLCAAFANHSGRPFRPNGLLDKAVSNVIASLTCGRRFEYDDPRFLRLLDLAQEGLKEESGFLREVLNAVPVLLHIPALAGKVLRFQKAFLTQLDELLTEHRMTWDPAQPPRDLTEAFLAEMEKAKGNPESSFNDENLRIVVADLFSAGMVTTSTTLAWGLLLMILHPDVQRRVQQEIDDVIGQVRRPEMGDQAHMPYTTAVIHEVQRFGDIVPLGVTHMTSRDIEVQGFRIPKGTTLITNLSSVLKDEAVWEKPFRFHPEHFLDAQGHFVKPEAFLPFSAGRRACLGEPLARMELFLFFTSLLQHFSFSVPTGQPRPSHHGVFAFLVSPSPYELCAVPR
Chain of Cytochrome P450 2C19 (Homo sapiens) (P33261 whole entry, looked up): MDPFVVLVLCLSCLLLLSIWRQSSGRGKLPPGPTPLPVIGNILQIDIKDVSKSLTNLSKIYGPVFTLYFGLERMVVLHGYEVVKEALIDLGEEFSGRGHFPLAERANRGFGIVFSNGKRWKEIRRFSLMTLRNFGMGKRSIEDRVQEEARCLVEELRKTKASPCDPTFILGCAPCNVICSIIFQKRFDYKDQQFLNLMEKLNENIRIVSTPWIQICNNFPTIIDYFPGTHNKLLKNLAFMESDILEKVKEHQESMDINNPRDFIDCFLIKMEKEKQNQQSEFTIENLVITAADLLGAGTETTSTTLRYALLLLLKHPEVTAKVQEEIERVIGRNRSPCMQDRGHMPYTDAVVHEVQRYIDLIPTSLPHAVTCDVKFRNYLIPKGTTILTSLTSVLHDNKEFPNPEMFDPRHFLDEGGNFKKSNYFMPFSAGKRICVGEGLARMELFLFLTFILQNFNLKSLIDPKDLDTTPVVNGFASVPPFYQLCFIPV
Chain of Cytochrome P450 1A2 (Homo sapiens) (P05177 whole entry, looked up): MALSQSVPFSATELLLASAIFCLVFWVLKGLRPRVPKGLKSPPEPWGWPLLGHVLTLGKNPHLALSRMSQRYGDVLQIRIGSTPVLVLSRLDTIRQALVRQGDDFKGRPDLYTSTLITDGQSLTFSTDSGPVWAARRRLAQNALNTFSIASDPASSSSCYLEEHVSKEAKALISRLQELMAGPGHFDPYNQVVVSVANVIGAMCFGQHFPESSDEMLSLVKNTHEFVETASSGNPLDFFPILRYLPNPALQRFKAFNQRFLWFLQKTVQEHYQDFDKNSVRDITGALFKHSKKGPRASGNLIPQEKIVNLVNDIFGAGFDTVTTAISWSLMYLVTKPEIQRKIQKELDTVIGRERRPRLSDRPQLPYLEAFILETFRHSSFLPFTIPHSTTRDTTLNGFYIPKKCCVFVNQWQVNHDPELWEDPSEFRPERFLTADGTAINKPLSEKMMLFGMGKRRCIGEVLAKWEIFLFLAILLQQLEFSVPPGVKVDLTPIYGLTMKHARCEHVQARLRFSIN
Chain of Voltage-gated inwardly rectifying potassium channel KCNH2 (Homo sapiens) (Q12809 whole entry, looked up): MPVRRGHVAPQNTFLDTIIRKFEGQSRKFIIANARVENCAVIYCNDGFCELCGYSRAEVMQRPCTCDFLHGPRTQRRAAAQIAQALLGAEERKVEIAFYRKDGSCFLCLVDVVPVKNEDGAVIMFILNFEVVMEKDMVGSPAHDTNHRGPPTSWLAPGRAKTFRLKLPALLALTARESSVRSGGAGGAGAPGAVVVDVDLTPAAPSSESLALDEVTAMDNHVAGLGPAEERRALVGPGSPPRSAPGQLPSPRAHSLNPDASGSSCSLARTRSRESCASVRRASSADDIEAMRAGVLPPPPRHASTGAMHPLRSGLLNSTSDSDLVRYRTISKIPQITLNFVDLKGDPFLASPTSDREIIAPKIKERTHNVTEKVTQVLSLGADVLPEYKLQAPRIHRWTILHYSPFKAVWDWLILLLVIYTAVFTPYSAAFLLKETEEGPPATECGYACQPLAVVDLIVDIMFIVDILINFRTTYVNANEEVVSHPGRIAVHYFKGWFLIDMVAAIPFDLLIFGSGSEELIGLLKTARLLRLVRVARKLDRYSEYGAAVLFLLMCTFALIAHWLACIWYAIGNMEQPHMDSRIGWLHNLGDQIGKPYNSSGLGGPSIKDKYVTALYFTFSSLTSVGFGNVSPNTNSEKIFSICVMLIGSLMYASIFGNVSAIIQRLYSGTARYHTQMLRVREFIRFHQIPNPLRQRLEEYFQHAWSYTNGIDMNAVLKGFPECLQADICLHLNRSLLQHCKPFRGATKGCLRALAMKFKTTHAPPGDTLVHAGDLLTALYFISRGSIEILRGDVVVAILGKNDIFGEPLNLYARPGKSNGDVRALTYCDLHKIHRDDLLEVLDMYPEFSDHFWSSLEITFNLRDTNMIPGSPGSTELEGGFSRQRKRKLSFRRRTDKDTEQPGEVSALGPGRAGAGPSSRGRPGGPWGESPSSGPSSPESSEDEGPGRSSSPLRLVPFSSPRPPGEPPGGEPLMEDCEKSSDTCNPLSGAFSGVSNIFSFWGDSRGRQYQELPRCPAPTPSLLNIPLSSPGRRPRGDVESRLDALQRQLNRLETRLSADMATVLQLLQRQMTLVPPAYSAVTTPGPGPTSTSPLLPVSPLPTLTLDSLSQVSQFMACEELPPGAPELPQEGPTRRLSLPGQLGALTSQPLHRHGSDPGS
Chain of Nuclear receptor subfamily 1 group I member 2 (Rattus norvegicus) (Q9R1A7 whole entry, looked up): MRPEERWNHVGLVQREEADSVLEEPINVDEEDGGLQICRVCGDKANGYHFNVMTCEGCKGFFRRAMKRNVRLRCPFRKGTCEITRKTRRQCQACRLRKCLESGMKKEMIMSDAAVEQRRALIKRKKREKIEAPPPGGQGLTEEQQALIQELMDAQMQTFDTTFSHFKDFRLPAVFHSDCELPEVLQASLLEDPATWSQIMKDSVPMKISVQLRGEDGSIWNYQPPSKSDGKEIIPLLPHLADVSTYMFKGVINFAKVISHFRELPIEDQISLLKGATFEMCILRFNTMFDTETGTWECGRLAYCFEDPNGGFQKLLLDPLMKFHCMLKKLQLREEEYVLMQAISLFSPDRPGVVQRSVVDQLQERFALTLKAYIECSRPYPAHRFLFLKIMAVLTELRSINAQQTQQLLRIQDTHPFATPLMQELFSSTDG

Regarding `O=C(c1ccco1)N1CCNCC1`, the Potency entry in assay [1], in assay [2], in assay [3], in assay [4], in assay [5] and in assay [6] was “inactive” in each case. The Potency result in assay [7], in [8], in assay [9], in assay [10], in assay [11] and in assay [12] was “inactive” throughout.
As to `COc1cc(CNC(=O)CCCC/C=C/C(C)C)ccc1O`, the Potency entry in [1], in [2], in assay [3], in assay [4] and in assay [5] was “inactive” throughout. Also, the Potency in [6] is 33.5 µM (active); in assay [7], 38.9 µM (active); in assay [8], 9.77 µM (active); in [9], 9.77 µM (active); in [10], 30.9 µM (active); in [12], 12.3 µM (active).
With `c1ccc(CCNc2nc(-c3ccccc3)cs2)cc1`, the Potency entry in assay [1], in assay [2], in assay [3], in [4] and in [5] was “inactive” throughout. Further, the Potency in [6] is 3.76 µM (active); in [7], 17.4 µM (active); in [8], 2.75 µM (active); in assay [9], 6.92 µM (active); in assay [10], 2.29 µM (active).
`CC1=C(C)C(=O)C(C(CCCCCC(=O)O)c2ccccc2)=C(C)C1=O` (configuration not stated): the Potency entry in assay [1], in assay [2], in [4], in [5], in assay [6] and in assay [7] was “inactive” throughout. Further, the Potency entry in assay [10], in assay [11] and in [12] was “inactive” in each case. For the same molecule, the Potency in assay [3] was 26.6 µM (active); in [14] it was 10 µM (active); in [8], 24.5 µM (active); in [9] it was 17.4 µM (active). Moreover, the max activation in [13] was -6.02%.
With `CC(C)C[C@H](NC(=O)[C@H](Cc1ccccc1)NC(=O)c1cnccn1)B(O)O`, the Potency is 0.0422 µM (active) in assay [1]; 0.211 µM (active) in [2]; 0.0168 µM (active) in [3]; 0.0067 µM (active) in [4]; 0.0841 µM (active) in [5]; 0.0084 µM (active) in assay [6]. In addition, the figures for the Potency in assay [8] and in assay [10] were 34.7 µM (active) and 24.5 µM (active), respectively. Also, the max activation in assay [13] is -18.4% and -17.1%. Besides, the Potency result in [14], in [7] and in [11] was “inactive” throughout.
Regarding `CCCCCC1CCC(=O)O1` (configuration not stated), the Potency entry in assay [1], in assay [2], in [3], in [4], in assay [5] and in assay [6] was “inactive” throughout. Moreover, the Potency entry in [7], in [8] and in [11] was “inactive” in each case. For the same molecule, the Potency in [9] is 89.4 µM (active).
For the molecule `CCN(CCCCOC(=O)c1ccc(OC)c(OC)c1)C(C)Cc1ccc(OC)cc1` (configuration not stated), the Potency result in assay [1], in assay [2], in [3], in assay [4], in [5] and in assay [6] was “inactive” each time. The Potency result in assay [14] and in assay [10] was “inactive” each time. The max activation in assay [13] is 3.44%. Further, the Potency in [11] was 3.38 µM (active).
`CCCCCCCCCC(C)C=O` (configuration not stated): the Potency entry in assay [1], in assay [2], in [3], in assay [4], in [5] and in [7] was “inactive” each time. Also, the Potency result in assay [8] and in assay [11] was “inactive” throughout. Besides, the Potency in [6] is 48.6 µM (active); in assay [9] it was 44.8 µM (active).
In the case of `O=C(O)c1c2ccccc2cc2ccccc12`, the Potency result in assay [1], in assay [2], in assay [3], in assay [4], in assay [5] and in assay [6] was “inactive” in each case. Besides, the Potency entry in assay [7], in assay [8], in [11] and in assay [12] was “inactive” in each case. Also, the Potency in [9] is 31.6 µM (active); in assay [10] it was 10 µM (active).
`O=C1CCCN1CCO`: the Potency entry in assay [1], in [2], in [3], in assay [4], in assay [5] and in [6] was “inactive” throughout. Also, the Potency result in [7], in [8], in [9] and in [11] was “inactive” in each case. Also, the Potency in assay [10] is 39.9 µM (active).
